Results filed as inconclusive are left out. Activity calls are given as the source filed them. Unless noted, the call rests on the fitted dose curve; in most records, active means well fitted inhibition curve with a large enough effect; inconclusive means small, poorly fitted or top-dose-only effect; inactive means no such curve, though single readings can be large or run the other way.

A short description of test [1]: qHTS profiling of the MIPE4 collection as inhibitors of Plasmodium falciparum (DD2) proliferation (AID 743345; call rule not given here). The following applies: P. falciparum Dd2 in erythrocytes, SYBR Green DNA, 72 h; at 28.5 µM (top of the series) unless noted. In short, it runs like this: (§1)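 Parasite DNA was quantified by SYBR Green I fluorescence (ex 485, em 535 nm) after overnight lysis in saponin/Triton buffer at room temperature. Cultures at 0.3% parasitemia and 2.5% hematocrit were first exposed to compound for 72 h at 37 C; signals were normalised to artemisinin (0.29 uM) and vehicle wells.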

Test [2] in a line: qHTS profiling of the MIPE4 collection as inhibitors of Plasmodium falciparum (DD2) proliferation (Rep 2) (AID 743346; call rule not given here). The settings on record: P. falciparum Dd2 in erythrocytes, SYBR Green DNA, 72 h; at 28.5 µM (top of the series) unless noted. In short, it runs like this:
as §1
(In general: qHTS replaces the single test concentration by a dilution series.)

Test [3] in a line: qHTS profiling of the MIPE4 collection as inhibitors of Plasmodium falciparum (HB3) proliferation (AID 743347; call rule not given here;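 further: plate controls were DMSO vehicle wells for no effect and artemisinin wells for full effect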). The settings on record: P. falciparum HB3 in erythrocytes, SYBR Green DNA, 72 h; at 28.5 µM (top of the series) unless noted. In short, it runs like this:
as §1

The nature of test [4]: High-throughput drug toxicity screening in the BPDCN cell line Gen2.2 (AID 1224824; call rule not given here;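 further: cells exposed to compounds for 48 h before reading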). The following applies: Gen2.2 BPDCN cells; at 45.8 µM (top of the series) unless noted. Put shortly: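 Gen2.2, 500 cells/well, phenol red-free RPMI/10% FBS/Pen-Strep; 48 h cpd, 37 °C/5% CO2; CTG lum, 15 min RT. Norm: DMSO = 100%, bortezomib 9.2 uM final = 0%.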
Test [5] in a line: High-throughput drug toxicity screening in the BPDCN cell line Cal-1 (AID 1224825; call rule not given here). The settings on record: Cal-1 BPDCN cell viability, qHTS; at 45.8 µM (top of the series) unless noted. Put shortly: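 CellTiter-Glo luminescence after 48 h compound exposure; percent activity scaled with DMSO as 100% and bortezomib (9.2 uM final) as 0%. Cal-1 cells seeded at 500/well in RPMI, 10% FBS, no phenol red.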

A short description of test [6]: qHTS assay for measurement of the activity of small molecule inhibitors on Zika virus induced Caspase-3 activity in human iPSC derived neural progenitor cells (hNPCs) (AID 1224857). Further: % of control where 0% means no effect; nearly all actives have a fitted effect of over 65% in size. Put shortly: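 Values are percent inhibition of virus-induced caspase-3/7 signal, scaled between uninfected cells and ZIKV-infected cells. Infection used 2 FFU/cell for 6 h after 1 h compound exposure.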

Test [7] is described as follows: qHTS assay for measurement of the activity of small molecule inhibitors on Zika virus induced Caspase-3 activity in human astrocytoma cells (AID 1224859).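 Further: plate controls were ZIKV-infected untreated cells for no effect and uninfected cells for full effect.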 In short, it runs like this:
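Compound added 1 h pre-infection; ZIKV 2 FFU/cell on SNB-19 cells, 6 h, 37 C/5% CO2. Caspase-Glo 3/7 luminescence; values as % inhibition of ZIKV-induced caspase activity.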

Test [8] in a line: qHTS Screen of the MIPE 4.0 Collection Against Ewings Sarcoma (RDES) (AID 1259252). Further: nearly all actives have a fitted effect of over 35% in size. Further: potency means the concentration at half of the fitted maximal effect. Put shortly:
(§2)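 Log-phase cells in RPMI with 5% FBS attached for 4 h, then received compounds as a titration for 48 h at 37C, 5% CO2. Viability was read by CellTiter-Glo luminescence and normalized to DMSO and no-cell wells.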

Test [9] can be described thus: qHTS Screen of the MIPE 4.0 Collection Against Ewings Sarcoma (TC71) (AID 1259253). Further: nearly all actives have a fitted effect of over 40% in size. Further: potency means the concentration at half of the fitted maximal effect. Put shortly: as §2
A short description of test [10]: qHTS Screen of the MIPE 4.0 Collection Against Ewings Sarcoma (EW8) (AID 1259255). Further: nearly all actives have a fitted effect of over 35% in size. Further: potency means the concentration at half of the fitted maximal effect.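 On viability: 100% = DMSO-treated cells and 0% = medium-only wells without cells.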 In short, it runs like this:
as §2

In the case of `CCCc1nc(C(C)(C)O)c(C(=O)O)n1Cc1ccc(-c2ccccc2-c2nn[nH]n2)cc1`, the parasite growth remaining, % of DMSO control (lower = more inhibition) in test [1] was found to be 93.7%. Moreover, the parasite growth, % of control (lower = inhibition) in test [2] turned out to be 84.2%. In test [3], the growth, % of control is 61.6%. Further, in test [4], the cell viability, % of control (lower = more cytotoxic) is 110%. Moreover, in [5], the viability (% of control) amounted to 103%. Moreover, the Potency result in [6], in [7], in test [8], in [9] and in [10] was “inactive” throughout.

`CC(=O)C1=C(O)C=C2Oc3c(C(C)=O)c(O)c(C)c(O)c3C2(C)C1=O` (stereo not given): in [1], the parasite growth remaining, % of DMSO control (lower = more inhibition) came out at 97.8%. In test [2], this molecule gave a parasite growth, % of control (lower = inhibition) of 81%. This molecule also gave a growth, % of control in test [3] of 99%. The cell viability, % of control (lower = more cytotoxic) in test [4] is 141%. The viability (% of control) in test [5] stood at 103%. For the same molecule, the Potency entry in test [6], in [7], in [8], in [9] and in test [10] was “inactive” each time.

Take `Nc1ccn(C2CO[C@H](CO)O2)c(=O)n1` (stereo not given in full): in test [1], the parasite growth remaining, % of DMSO control (lower = more inhibition) amounted to 105%. In [2], the parasite growth, % of control (lower = inhibition) was 89.7%. In test [3], the growth, % of control turned out to be 75.5%. In [4], the cell viability, % of control (lower = more cytotoxic) came out at 203%. In test [5], the viability (% of control) turned out to be 99.2%. For the same molecule, the Potency result in [6], in [7], in test [8], in test [9] and in test [10] was “inactive” in each case.

Regarding `CC1(C)O[C@@H]2C[C@H]3[C@@H]4CCC5=CC(=O)C=C[C@]5(C)[C@@H]4[C@@H](O)C[C@]3(C)[C@]2(C(=O)CO)O1`, the parasite growth remaining, % of DMSO control (lower = more inhibition) in [1] is 49.3%. The parasite growth, % of control (lower = inhibition) in test [2] stood at 7.43%. The molecule also registered a growth, % of control in test [3] of 5.96%. Further, the cell viability, % of control (lower = more cytotoxic) in [4] came to 97.8%. For the same molecule, in [5], the viability (% of control) stood at 46.1%. In addition, the Potency entry in [6], in test [7], in [8], in test [9] and in test [10] was “inactive” in each case.

For the molecule `c1ccc2c(Oc3nc(Nc4ccc(N5CCOCC5)cc4)c4ncn(C5CCCCC5)c4n3)cccc2c1`, in test [1], the parasite growth remaining, % of DMSO control (lower = more inhibition) came to 8.01%. This molecule also gave a parasite growth, % of control (lower = inhibition) in test [2] of 33.7%. For the same molecule, the growth, % of control in [3] was found to be 9.45%. Also, the cell viability, % of control (lower = more cytotoxic) in test [4] was 187%. Further, the viability (% of control) in test [5] was found to be 100%. For the same molecule, the Potency result in test [6], in [7], in test [8], in [9] and in test [10] was “inactive” each time.

For `CCOc1cc2ncc(C#N)c(Nc3ccc(OCc4ccccn4)c(Cl)c3)c2cc1NC(=O)C=CCN(C)C`, the parasite growth remaining, % of DMSO control (lower = more inhibition) in [1] is 7.24%. The same molecule yielded a parasite growth, % of control (lower = inhibition) in test [2] of 12.3%. Moreover, in [3], the growth, % of control was 2.73%. In addition, the cell viability, % of control (lower = more cytotoxic) in [4] worked out at 4.27%. Moreover, the viability (% of control) in test [5] was found to be 13.3%. Further, the Potency result in test [6] and in [7] was “inactive” each time. The values for the Potency in [8], in test [9] and in [10] were 0.118 µM (active), 2.35 µM (active) and 6.62 µM (active), respectively.

For `Cc1ccccc1C(=O)Nc1ccc(C(=O)N2CCCC(O)c3cc(Cl)ccc32)c(C)c1` (stereo not given), in test [1], the parasite growth remaining, % of DMSO control (lower = more inhibition) turned out to be 75.6%. The molecule also returned a parasite growth, % of control (lower = inhibition) in test [2] of 46%. The growth, % of control in test [3] was determined as 24.6%. Besides, the cell viability, % of control (lower = more cytotoxic) in [4] is 129%. For the same molecule, the viability (% of control) in [5] came out at 104%. The Potency entry in [6], in test [7], in test [8], in test [9] and in test [10] was “inactive” each time.

On to `CC(=O)O[C@]1(C(C)=O)CC[C@H]2[C@@H]3C=C(C)C4=CC(=O)CC[C@]4(C)[C@@H]3CC[C@@]21C`, for which the parasite growth remaining, % of DMSO control (lower = more inhibition) in [1] was found to be 73.4%. In [2], this molecule returned a parasite growth, % of control (lower = inhibition) of 18.8%. Further, the growth, % of control in test [3] came to 10.6%. Moreover, the cell viability, % of control (lower = more cytotoxic) in test [4] stood at 5.55%. Moreover, the viability (% of control) in [5] turned out to be 3.38%. The Potency entry in test [6] and in test [7] was “inactive” throughout. In addition, the values for the Potency in test [8], in test [9] and in test [10] were 3.32 µM (active), 4.18 µM (active) and 7.43 µM (active), respectively.

The values above are taken from PubChem BioAssay (NCATS).
